# Screening data: PubChem BioAssay, several laboratories
# KLF5 inhibitor: suppresses KLF5 promoter-driven expression; DLD-1 KLF5 promoter-luciferase reporter, luminescence; inhibition, % at 5 µM; 290,000 tested, 0.23% active; AID 1700;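 active = inhibition above a per-plate limit of that plate's mean compound inhibition plus 3 SD, cut at about 60% in these data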;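 also: 0% = DMSO wells and 100% = LY294002 at 200 µM; higher means less KLF5 promoter-driven luciferase light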
# APP 5UTR inh: APP translation inhibition; inhibition, % at 2 µM; 190,000 tested, 0.82% active; AID 1285; SH-SY5Y APP 5'UTR-luciferase reporter, luminescence;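 active = inhibition above a set limit, derived from the sample mean plus 3 SD, cut at about 45% in these data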
# Ba/F3 V617F tox: reduce viability of Ba/F3 cells dependent on JAK2V617F | Ba/F3 EpoR-JAK2V617F viability, ATP luminescence | inhibition, % at 5.6 µM | 220,000 tested, 1.1% active;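 active = inhibition above the campaign mean plus 3 SD over all tested compounds, cut at about 24% in these data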;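 also: cytokine-independent growth of Ba/F3 cells driven by EpoR plus mutant JAK2; 0% = DMSO-treated cells and 100% = JAK inhibitor I control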
# BaF3 tox: reduces parental Ba/F3 cell viability, JAK2V617F counter-screen | CellTiter-Glo ATP luminescence | inhibition, % at 5.6 µM | 220,000 tested, 1.1% active;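 active = inhibition above a per-campaign cutoff, the mean inhibition of all tested compounds plus 3 SD, cut at about 27% in these data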;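 also: 0% = DMSO wells and 100% = JAK Inhibitor I control wells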
# IEC-6 cytotox: counter-screen for KLF5 inhibitors: cytotoxicity in IEC-6 cells; IEC-6 cytotoxicity, luminescence viability; inhibition, % at 5 µM; 290,000 tested, 0.78% active; AID 1825; in the data active = inhibition above about 22%;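 also: 0% = plate median of test compound wells and 100% = cytotoxic reference compound wells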
# BaF3 tox 2: parental Ba/F3 viability inhibition for JAK2V617F counter-screen; shares compounds with Ba/F3 V617F tox; CellTiter-Glo luminescence; cells kept alive by added IL-3; inhibition, % at 5.6 µM; 580 tested, 31% active; AID 1520;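 active = cell growth inhibition above the hit limit set in the earlier mutant JAK2 cell screen, cut at about 27% in these data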;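 also: plate controls were DMSO-treated cells for no effect and JAK Inhibitor I control wells for full effect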
# JAK2V617F confrm: confirmation: loss of viability in JAK2V617F-dependent Ba/F3 cells; shares compounds with Ba/F3 V617F tox; Ba/F3 EpoR-JAK2V617F viability, CellTiter-Glo luminescence; inhibition, % at 5.6 µM; 580 tested, 66% active; AID 1521;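 active = mean inhibition above the hit cutoff derived in the earlier primary screen, cut at about 25% in these data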;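 also: 0% = DMSO-treated cells and 100% = JAK inhibitor I control wells; higher means lower luminescence from reduced cell ATP and viability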
# * hit, by the source's call; x = no result shown. Hits are enriched below; roughly 1.9% of the tested compounds scored in any of these assays.
SMILES,KLF5 inhibitor,APP 5UTR inh,Ba/F3 V617F tox,BaF3 tox,IEC-6 cytotox,BaF3 tox 2,JAK2V617F confrm
O=c1oc2ccc(Cl)cc2nc1/C=C(\O)c1ccco1,1,x,34*,15,-1,9,72*
O=S(=O)(Nc1ccc(F)cc1)N1CCOCC1,0,x,x,x,-6,x,x
Cc1cc(C)cc(C(=O)NC(CC(N)=O)c2ccc(NC3CCCC3)c([N+](=O)[O-])c2)c1 (stereo not given),-9,x,x,x,4,x,x
CCCCCCCOc1ccc(OC(=O)c2ccncc2)cc1,-42,3,52*,22,12,65*,93*
CCC(=O)N1CCN=C1SCc1cccc(C(F)(F)F)c1,-8,x,x,x,-3,x,x
CN(C)c1ccc(/C=C/c2cc[n+]([O-])cc2)cc1,-36,-49,0,-1,0,x,x
CCOC(=O)N1CCN(C(=O)c2ccc(NC(=O)c3ccc(C)cc3)cc2)CC1,-46,10,24*,14,5,3,32*
CC(C)C/C(O)=C/c1nc2cc(Cl)ccc2oc1=O,4,9,7,3,1,x,x
O=C(c1csc2ccccc12)N1CCCCCC1,-18,-6,28*,27,-6,26,36*
CCc1ccc(C2CC(=O)N3CN(c4ccccc4)CSC3=C2C#N)cc1 (stereo not given),-7,1,3,-1,4,x,x
N#Cc1c2n(c3c(N)ncnc13)CCCCC2,-5,x,-2,-3,1,x,x
COc1ccccc1NC(=O)C1C2CCCCC21 (stereo not given),-35,2,94*,2,-3,-8,-8
CC(C)c1cc(C(=O)N2CCCC(CCC(=O)N3CCN(c4ccccn4)CC3)C2)no1 (stereo not given),3,x,32*,2,6,-4,1
Fc1ccc(F)c(CNc2ncnc3cc(Cl)ccc23)c1,4,x,x,x,10,x,x
O=C(N/N=C/c1ccc(O)cc1O)c1ccncc1,6,x,x,x,-3,x,x
Cc1c(C#N)c(NC(=O)CCl)n(Cc2ccccc2)c1C,-8,10,31*,2,3,48*,98*
O=C1C(Nc2ccccc2)=C/C(=N/S(=O)(=O)c2cccs2)c2ccccc21,-48,-20,46*,1,4,93*,96*
Cc1ccc(Nc2nc(N)nc(CCl)n2)cc1,-31,x,34*,1,-2,0,58*
CCOc1ccc(Nc2nc(N)nc(CCl)n2)cc1,-54,x,99*,10,100*,17,99*
Cc1ccccc1NC(=S)NCc1ccc2[nH]c3c(c2c1)CCCC3,-18,-21,-4,4,1,x,x
CCN(CC(=O)N1CCOCC1)S(=O)(=O)c1cc(Cl)ccc1Cl,-2,x,x,x,-1,x,x
C=CCN=c1scc(C)n1/N=C/c1ccc(O)c(O)c1,-58,-8,62*,25,11,37*,86*
CCCCC(=O)NC(c1ccc([N+](=O)[O-])cc1)c1c(O)ccc2ccccc12 (stereo not given),-12,12,-1,2,10,x,x
Cc1c(C(=O)OCC(=O)N(C)c2ccccc2)oc2ccccc12,-34,x,x,x,1,x,x
CCOC(=O)c1nc(C)n(-c2cc(OC)c(Cl)cc2Cl)n1,-3,3,0,8,-3,x,x
SMILES,KLF5 inhibitor,APP 5UTR inh,Ba/F3 V617F tox,BaF3 tox,IEC-6 cytotox,BaF3 tox 2,JAK2V617F confrm
Cc1nc([N+](=O)[O-])c(Br)n1Cc1ccccc1,-17,x,36*,-7,0,-9,46*
Cc1ccc(NC(=S)N(Cc2cccc(Br)c2)CC2CCC(C(=O)O)CC2)cc1 (stereo not given),-18,-16,-3,6,-6,x,x
Cc1cccc(NC(=O)c2cnn3ccccc23)c1C,-58,x,28*,10,2,5,25*
CCc1nnc(NC(=O)C(c2ccccc2)c2ccccc2)s1,-10,x,x,x,6,x,x
Cc1ccc(Cl)cc1N1CCN(CC(=O)NC2CCCc3ccccc32)CC1 (stereo not given),1,-8,58*,4,4,-1,6
COc1cccc(NC(=O)C2CCCN(S(=O)(=O)c3cccc4cccnc34)C2)c1 (stereo not given),-13,-20,0,3,-8,x,x
COC(=O)CCN(C(=O)C1C2CC3CC(C2)CC1C3)c1ccccn1 (stereo not given),-43,10,49*,7,-2,-5,-6
N/C(=N\OC(=O)c1cccc(Br)c1)c1ccc(Br)cc1,7,5,35*,1,7,-3,-2
CCN(CC)c1ccc(N=Cc2ccc(N(CC)CC)cc2O)cc1,-32,10,1,7,-3,x,x
CCCc1nc2n[nH]c(N)c2c2c1CCCC2,-2,-14,25*,3,3,-1,39*
COc1ccc(-c2nc(-c3ccccn3)ncc2S(C)(=O)=O)cc1,-11,11,1,11,2,x,x
Cc1ccccc1OCC(=O)NNC(=O)Nc1ccccc1,-25,-8,-2,4,2,x,x
CCC/C(C)=N/NC(=O)c1ccccc1O,-22,11,-2,8,-4,x,x
Cc1c(C#N)c(NC(=O)CCl)n(Cc2cccs2)c1C,18,-23,36*,0,6,35*,97*
Cc1ccc(CC(=O)NCc2cccnc2)cc1,-8,10,58*,7,-5,-8,-7
CCOC(=O)CSc1nnc(SCCN2C(=O)c3ccccc3C2=O)s1,-16,-9,-2,1,0,x,x
CCCn1c(SCC(=O)NC2CCCc3ccccc32)n[nH]c1=O (stereo not given),-7,-2,57*,8,1,-2,-3
COC(=O)CSc1nc(-c2ccc(F)cc2)cc(C(F)(F)F)n1,-43,10,1,4,0,x,x
Cc1nn(-c2ccc(Cl)cc2)c(=O)c2ccccc12,-77,-62,0,8,3,x,x
O=C(Nc1cc(S(=O)(=O)N2CCCCC2)ccc1Cl)c1ccccc1NS(=O)(=O)c1ccc(F)cc1,6,-1,28*,15,6,70*,79*
Cc1cc(C)cc(NC(=O)CSc2nnc(CN3CCOCC3)n2C)c1,-22,1,95*,2,-2,-7,-6
CC1c2ccccc2N(NC(=O)Cc2ccccc2)C1C (stereo not given),4,x,3,2,16,x,x
OCCSc1nnc(Nc2ccccc2)s1,-60,-16,65*,-1,-2,-7,-9
O=[N+]([O-])c1cc(S(=O)(=O)NCCN2CCOCC2)ccc1Sc1nnnn1-c1ccccc1,-11,4,46*,19,2,27*,96*
Cc1ccc(S(=O)(=O)NC(c2ccccc2)C(C)C(=O)n2nc(C)cc2C)cc1 (stereo not given),6,-5,64*,14,5,14,14
N#C/C(=C\c1ccc(O)c(O)c1)S(=O)(=O)c1ccccc1,-23,23,24*,4,-2,-5,10
O=C(C[n+]1cc(-c2ccccc2)n2c1CCC2)N1c2ccccc2Sc2ccccc21,5,0,0,6,-4,x,x
